Compound activity as filed in PubChem BioAssay.
GLS inhibitor = blocks human kidney-isoform glutaminase activity; O94925; GLS enzymatic activity, qHTS titration; Potency, µM (titrated, usually from 45.5 µM), actives largely listed as inhibitors; 410,000 compounds, 0.21% hits
Target sequence (O94925 whole entry, looked up, canonical isoform): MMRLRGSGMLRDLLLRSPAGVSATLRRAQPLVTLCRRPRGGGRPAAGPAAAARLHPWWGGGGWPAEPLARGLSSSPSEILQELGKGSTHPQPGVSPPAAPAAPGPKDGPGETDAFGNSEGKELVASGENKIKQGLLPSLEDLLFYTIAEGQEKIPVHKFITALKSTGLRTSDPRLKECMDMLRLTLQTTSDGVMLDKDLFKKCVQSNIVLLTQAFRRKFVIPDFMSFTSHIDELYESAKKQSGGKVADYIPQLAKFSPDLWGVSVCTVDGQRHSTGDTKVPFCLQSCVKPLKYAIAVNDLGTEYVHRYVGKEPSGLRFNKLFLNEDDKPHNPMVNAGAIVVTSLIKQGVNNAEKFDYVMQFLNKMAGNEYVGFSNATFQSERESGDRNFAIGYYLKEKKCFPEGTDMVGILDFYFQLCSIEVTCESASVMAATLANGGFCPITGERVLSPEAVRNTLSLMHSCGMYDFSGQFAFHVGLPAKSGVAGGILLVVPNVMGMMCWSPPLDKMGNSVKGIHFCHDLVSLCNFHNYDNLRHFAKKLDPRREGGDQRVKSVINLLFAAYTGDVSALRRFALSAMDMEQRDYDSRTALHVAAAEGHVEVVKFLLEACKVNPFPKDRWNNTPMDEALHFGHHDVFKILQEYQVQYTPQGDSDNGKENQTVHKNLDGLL
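Compounds were pin-transferred onto hKGA, after which L-glutamine (1 mM solution) and a detection mix of glutamate oxidase, HRP and Amplex Red were added. Initial and 30 min RT fluorescence reads were collected.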
BAZ2B block = blocks human BAZ2B; 360,000 compounds, 4.4% hits; AlphaScreen BAZ2B-H3K14Ac peptide displacement; Q9UIF8; AID 504333; Potency, µM (series often up to 114 µM), hits mostly inhibitors; further: nearly all actives have a fitted effect of over 60% in size
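Inhibition is scored as reduced AlphaScreen emission. The BAZ2B/b-H3(5-23)K14Ac complex (50 nM each) in PBS pH 7.4, 0.01% Tween-20 meets compound (up to 110 uM) for 30 min at RT before bead addition.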
G9a block = blocks human histone lysine methyltransferase G9a; AID 504332; Potency, µM (series often up to 102 µM), hits mostly inhibitors; G9a H3K9 monomethylation, AlphaScreen, 2 h; Q96KQ7; 350,000 compounds, 8.8% hits; further: nearly all actives have a fitted effect of over 75% in size
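Step 1: enzyme (final 20 nM) with compound, 15 min RT. Step 2: substrate peptide 500 nM and SAM 20 uM, 2 h RT. Step 3: anti-H3K9me1 antibody and AlphaScreen beads, 10 min, then plate read.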
HP1b binding inh = blocks HP1-beta chromodomain binding to methylated histone tails. P83916. AlphaScreen HP1-beta / biotin-H3K9me3 peptide binding. Potency, µM (series often up to 114 µM), hits mostly inhibitors. 390,000 compounds, 0.56% hits. AID 540317; further: nearly all actives have a fitted effect of over 70% in size
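HP1-beta protein (50 nM final) preincubated 30 min at room temperature with biotinylated H3(1-18)K9me3 peptide (50 nM) in PBS pH 7.4, 0.01% Tween-20, then compound added for 30 min. AlphaScreen streptavidin donor/nickel chelate acceptor beads (10 ug/mL final), 30 min dark, luminescence read.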
JMJD2A Tudor inh = JMJD2A Tudor domain (human) inhibition | AID 504339 | AlphaScreen JMJD2A-Tudor / H3K4me3 peptide binding | Potency, µM (titrated, usually from 114 µM), usual class: inhibitors | 390,000 compounds, 4.4% hits; further: nearly all actives have a fitted effect of over 50% in size
A number is an active result; - = inactive; ? = inconclusive; . = no result given; [ ] = another dose, or the depositor's remark. Rows were chosen to be rich in hits. Some 10% of all compounds tested hit in one or more screens of this group. The call rests on the fitted dose curve; in most records, active means well fitted curve in the direction sought with a large enough effect; inconclusive means small, poorly fitted or top-dose-only effect, or another doubt; inactive means no such curve, though single readings can be large; an effect the other way counts as inactive or inconclusive.

SMILES	GLS inhibitor	BAZ2B block	G9a block	HP1b binding inh	JMJD2A Tudor inh
c1ccc(COc2ccc(-c3sc(Nc4ccccc4)n[n+]3-c3ccccc3)cc2)cc1	.	45µM	22µM	.	.
CNC(=O)C(Sc1nc(C)nc2c1oc1ccccc12)C(C)=O (stereo not drawn)	-	-	18µM	-	-
Cc1ccc(C(C)C)c(OCC(=O)Nc2ccccc2N2CCN(C)CC2)c1	-	?	-[12.7 µM]	-	?
FC(F)(F)c1ccc(-c2nc(=S)[nH][nH]2)cc1	-	-	3.5µM	-	22µM
COc1ccc(-[n+]2c(C)cc(/C=C3\Sc4ccccc4N3C)cc2C)cc1	-	-	50.1µM	-	-
Cc1cccc(C(=O)N/C(=C/c2ccco2)C(=O)N2CCCCCC2)c1	-	-	40µM	-	-
CCn1cc(C(=O)N2CCN(c3cccc(C)c3C)CC2)c2cc(OC)c(OC)cc2c1=O	-	-	-	-	-
O=C(Nc1ccccc1)[C@@H]1[C@@H]2C(=O)N(c3ccc(F)cc3)C(=O)[C@@H]2[C@H]2C=CC=NN21	-	-	.	-	-
COc1ccc(/C=C2\CCOC2=O)cc1	-	-	-[0.0925 µM]	-	-
CN(Cc1ccccn1)C(=O)C1CCC(=O)N(CCc2ccc(Cl)cc2)C1 (stereo not drawn)	-	-	-	-	-
Cc1ccc(C(=O)NCC(=O)OCC(=O)c2ccc3ccccc3c2)cc1	.	.	.	-	-
Cc1cc(C)c(C(=O)Nn2c(C)nc3ccccc3c2=O)cc1C	-	-	-	-	-
O=C(N/N=C/c1sc(=O)n(Cc2ccc(Br)cc2)c1Cl)c1ccco1	-	89µM	-[0.0925 µM]	-	?
COc1ccc(NS(=O)(=O)c2ccc3nc(-c4ccccc4)[nH]c3c2)cc1	-	-	-	-	-
COc1ccc(NS(=O)(=O)c2ccc(C)cc2)c([N+](=O)[O-])c1	-	-	?	?	-[11.4 µM]
O=C(NCC(c1cccnc1)N1CCN(c2ccc(F)cc2)CC1)c1ccco1 (stereo not drawn)	-	-	-	-	-
COc1ccc(-c2noc(-c3ccc(Br)o3)n2)cc1OC	-	-	-[12.7 µM]	-	-
O=C(/C=C/c1ccco1)N1CCN(c2ncccn2)CC1	-	-	?	-	-
FC(F)(F)c1cccc(CN2CCN(c3ncccn3)CC2)c1	-	.	.	-	-
COC(=O)C/C=C/[C@@H](C)[C@@H](/C=N/O[C@@H](C)c1cn([C@H](CO)Cc2ccccc2)nn1)NS(=O)(=O)c1ccc(C)cc1	.	-	?	.	.
Cc1ccc(C)c(SCC(=O)NNC(=O)c2ccccc2)c1	-	-	45µM	-	-
O=c1[nH]c2cc3c(cc2cc1CN(CCc1ccccc1)Cc1nnnn1C1CCCC1)OCCO3	.	-	15.8µM	.	.
COc1ccc(-n2cc(C(=O)N(C)c3cc(C)ccc3OC)c3ccccc3c2=O)cc1	-	?	?	-	-
CCN(CC)CCNc1ncnc2c1[nH]c1ccc(OC)cc12	.	-	?	.	.
Cc1ccc(C)c(NC(=O)Cn2c(=O)nc(-c3ccccc3)c3ccccc32)c1	-	-	-	-	-
SMILES	GLS inhibitor	BAZ2B block	G9a block	HP1b binding inh	JMJD2A Tudor inh
CCS(=O)(=O)c1ccc2oc(Nc3cc(Cl)ccc3OC)nc2c1	-	-	35µM	-	-
C#CCSc1nc(-c2cccs2)ccc1C#N	-	-	-[12.7 µM]	-	-
Cc1cc2c3c(c1)C1(SCC(=O)N1c1ccc(F)cc1)C(=O)N3C(C)(C)CC2C (stereo not drawn)	-	-	-	-	?
CC1=C(C(=O)N(C(C)C)C(C)C)CC(CC(=O)NCCc2ccccn2)C(=O)N1Cc1ccc(F)cc1 (stereo not drawn)	-	.	.	.	.
Cc1[nH]c2ccc(C(=O)O)cc2c1C	-	?	-	-	-
CC(C)C(CC(=O)NCc1ccco1)c1ccco1 (stereo not drawn)	?	?	40µM	-	-
CCC(=O)NC(c1ccco1)c1cc(Cl)c2ccccc2c1O (stereo not drawn)	-	-	-[0.501 µM]	-	-
COc1ccc(-n2nc3c(=O)[nH][nH]c3cc2=O)cc1	-	32µM	?	-	?
COc1ccc(N2CCN(c3ncnc4scc(-c5ccc(F)cc5)c34)CC2)cc1	-	7.9µM	10µM	?	22µM
CCOC(=O)COc1ccc2c(C)c(CCN(CC)CC)c(=O)oc2c1Cl	-	.	-[12.7 µM]	.	.
N.N.O=C(O)C1(C(=O)O)CCC1.[Pt+2]	.	.	0.282µM	.	.
COc1cc(NC(=O)COCc2cc(-c3ccc(F)cc3)on2)cc(OC)c1OC	-	-	?	-	-
CC(=O)c1ccc(OCC(=O)N2CCCCC2)cc1	-	.	.	.	.
Nc1cc(N)nc(SCc2cc([N+](=O)[O-])cc3c2OCOC3)n1	-	-	71µM	-	-[11.4 µM]
COc1ccc(-c2sc3cc4c(cc3c2C#CC2(N)CCCCC2)OCO4)cc1	-	10µM	-[0.501 µM]	-	25µM
O=C(CNc1ccc(Br)cc1)c1ccc(O)cc1	-	-	44.7µM	-	?
Cc1ccc(Nc2c([N+](=O)[O-])ccc3nonc23)cc1C	-	-	?	-	?
CCOc1cc(C=O)cc(Cl)c1OCC(N)=O	-	-	-	-	-
O=C(Oc1cc(-c2ccccc2)no1)c1ccc(Cl)cc1	-	?	79µM	-	-[11.4 µM]
CCn1c2ccccc2c2n[nH]c(=S)nc21	-	-	7.94µM	-	-
N#Cc1c(NC(=O)c2ccc(Cn3cc(Br)cn3)o2)sc2c1CCCCCC2	-	-	11.2µM	-	-
CC1CCc2ccccc2N1C(=O)c1cccs1 (stereo not drawn)	-	-	-	?	56µM
Cc1ccc2nc(-c3ccc(NC(=O)Cc4ccccc4)cc3)sc2c1	-	-	-	-	-
O=C1Cc2cc(NS(=O)(=O)c3ccc(Cl)cc3)cc3c2N1CCC3	-	-	-	-	-
CCc1cc(C(=O)Nc2ccc(S(=O)(=O)NC3=NCCCCC3)cc2)sc1C	-	-	40µM	-	-
O=C(NCc1nnc(SCC(=O)N2CCC(Cc3ccccc3)CC2)o1)c1ccccc1F	-	-	44.7µM	-	-
O=C(NCCO)/C(=C\c1ccco1)NC(=O)c1ccco1	-	-	31.6µM	-	-
O=C(OC(C(=O)NCc1cccs1)c1ccccn1)c1cccs1 (stereo not drawn)	-	56.2µM	?	-	-
